Results published in PubChem BioAssay (NCI).
Values joined by “and” are separate entries in the source; they are usually repeats but may differ in a detail not shown here. Equal values may be shown once. The panel holds about 83,000 compounds, 20% with a hit somewhere; the sample as a whole holds those more often.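 Cell lines were cultured in 96-well plates, exposed to a single compound concentration, and assessed for percent growth 48 hours later.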 Active and inactive are the calls of the source. How the source made its calls: active means growth percent below 10; inactive means the rest.

Assays:
Assay in all cases: NCI-60 one-dose screen, 48 h (100 = growth as untreated, 0 = no growth, -100 = all killed)
Conditions in all cases: 10 µM unless noted
DU-145 prostate = tested on: DU-145 prostate
K-562 leukemia = tested on: K-562 leukemia
MALME-3M melanoma = tested on: MALME-3M melanoma
MDA-MB-231 breast = tested on: MDA-MB-231 breast
RXF 393 renal = tested on: RXF 393 renal
SF-268 CNS = tested on: SF-268 CNS
SF-295 CNS = tested on: SF-295 CNS
SF-539 CNS = tested on: SF-539 CNS
UACC-257 melanoma = tested on: UACC-257 melanoma
M14 melanoma = tested on: M14 melanoma

Measured: growth

COc1cc(C=O)ccc1Oc1nc(Nc2ccc(F)cc2)nc(N(C)C)n1
inactive: DU-145 prostate 90% and 72.7% | K-562 leukemia 55.6% and 35.2% | MALME-3M melanoma 75.8% and 82.1% | MDA-MB-231 breast 90.1% and 76.2% | RXF 393 renal 91.9% and 64.9% | SF-268 CNS 73.2% and 66.9% | SF-295 CNS 65.5% and 82.7% | SF-539 CNS 92.9% and 42.8% | UACC-257 melanoma 57.7% and 102% | M14 melanoma 93.4% and 65.3%

COC(=O)c1cc(C(=O)C(F)(F)F)n2c3ccccc3c3ccccc3c12
inactive: DU-145 prostate 96% | K-562 leukemia 82.6% | MALME-3M melanoma 104% | MDA-MB-231 breast 42.4% | RXF 393 renal 69.2% | SF-268 CNS 83.4% | SF-295 CNS 37.2% | SF-539 CNS 67.5% | UACC-257 melanoma 110% | M14 melanoma 87.6%

N#CC1=C(c2cccs2)Nc2c(c(-c3ccccc3)nn2-c2ccccc2)C12C(=O)Nc1ccc(Br)cc12 (stereo not given)
active: K-562 leukemia 2.75% | MALME-3M melanoma -18.7% | MDA-MB-231 breast -34% | RXF 393 renal -39.7% | SF-295 CNS -37.3% | SF-539 CNS -62.4% | M14 melanoma -72.1%
inactive: DU-145 prostate 31.5% | SF-268 CNS 15.7% | UACC-257 melanoma 35.8%

O=C1c2cccc3c(N4CCN(Cc5ccccc5)CC4)ccc(c23)C(=O)N1c1cccc(-c2nn(-c3ccccc3)cc2-c2nc3ccccc3s2)c1
inactive: DU-145 prostate 119% | K-562 leukemia 97.4% | MALME-3M melanoma 98.5% | MDA-MB-231 breast 105% | RXF 393 renal 99.8% | SF-268 CNS 108% | SF-295 CNS 107% | SF-539 CNS 97% | UACC-257 melanoma 124% | M14 melanoma 97.8%

Cc1cccc(C)c1Nc1nnc(-c2c[nH]c3ccccc23)o1
inactive: DU-145 prostate 107% | K-562 leukemia 98.4% | MALME-3M melanoma 78.4% | MDA-MB-231 breast 79.1% | RXF 393 renal 108% | SF-268 CNS 104% | SF-295 CNS 96% | SF-539 CNS 94.1% | UACC-257 melanoma 95.7% | M14 melanoma 102%

COc1ccc(N=Nc2c(N)nn3c(-c4cc5cc(Br)ccc5oc4=O)ccnc23)cc1
active: MDA-MB-231 breast -27.3% | RXF 393 renal -41.8% | SF-295 CNS -33.6%
inactive: DU-145 prostate 37.3% | K-562 leukemia 48.4% | MALME-3M melanoma 46.4% | SF-268 CNS 23.2% | SF-539 CNS 15.6% | UACC-257 melanoma 78.1% | M14 melanoma 52.5%

COc1ccc(OC)c(Cn2cc(C#N)c(N)c2C(=O)c2ccc(Br)cc2)c1
inactive: DU-145 prostate 79.1% | K-562 leukemia 15.2% | MALME-3M melanoma 42.6% | MDA-MB-231 breast 60.7% | RXF 393 renal 41.8% | SF-268 CNS 68.5% | SF-295 CNS 39.1% | SF-539 CNS 47.7% | UACC-257 melanoma 55.6% | M14 melanoma 33.8%

CN(C)c1nc(NCCNS(=O)(=O)c2ccc(C3=Nc4c(N)nc(N)nc4NC(c4ccc(Cl)cc4)C3)cc2)nc(N2CCOCC2)n1 (stereo not given)
active: RXF 393 renal 2.28%
inactive: DU-145 prostate 67.1% | K-562 leukemia 15.7% | MALME-3M melanoma 62.4% | MDA-MB-231 breast 12% | SF-268 CNS 53.4% | SF-295 CNS 38.5% | SF-539 CNS 43% | UACC-257 melanoma 75.7% | M14 melanoma 45.5%

CC(C)C[C@H](NC(=O)[C@@H]1CCCCCCCCCCC(=O)N[C@@H](CC(=O)N2CCC[C@@H]2C2CCCC2)C(=O)N1)B(O)O
active: DU-145 prostate 6.72% | K-562 leukemia 0.735% | MALME-3M melanoma -75.1% | MDA-MB-231 breast -72.4% | RXF 393 renal -84.8% | SF-268 CNS 4.67% | SF-295 CNS -93.4% | SF-539 CNS -44.8% | UACC-257 melanoma -31% | M14 melanoma -48.2%

COc1ccccc1NC(=O)N/N=C/c1c[nH]c2ccccc12
inactive: DU-145 prostate 17.6% | K-562 leukemia 15.4% | MALME-3M melanoma 54.6% | MDA-MB-231 breast 52.3% | SF-268 CNS 30.9% | UACC-257 melanoma 54.6% | M14 melanoma 14.8%
active: RXF 393 renal -38.7% | SF-295 CNS -14.5% | SF-539 CNS -11.4%

FC(F)(F)CN1CCN(CCn2c(C(F)(F)F)cc3c(Cl)ncnc32)CC1
active: K-562 leukemia -20.3% | MDA-MB-231 breast -35.6% | SF-268 CNS -18.5% | M14 melanoma -66.7%
inactive: DU-145 prostate 30.9% | MALME-3M melanoma 77.3% | RXF 393 renal 59.7% | SF-295 CNS 67.1% | SF-539 CNS 66.6% | UACC-257 melanoma 45.7%

CC(=O)Nc1cccc(-n2c(COc3ccc(I)cc3)nc3ccccc32)c1
inactive: DU-145 prostate 99.4% and 101% | K-562 leukemia 67.5% and 104% | MALME-3M melanoma 86.9% and 106% | MDA-MB-231 breast 70.7% and 109% | RXF 393 renal 80.7% and 107% | SF-268 CNS 81% and 99.1% | SF-295 CNS 79.1% and 101% | SF-539 CNS 84.5% and 107% | UACC-257 melanoma 112% and 106% | M14 melanoma 102% and 115%

CCC(=O)c1c2c(c3ccc4c5ccccc5ccc4n13)C(=O)c1ccccc1C2=O
inactive: DU-145 prostate 20.3% | K-562 leukemia 96.7% | MDA-MB-231 breast 83% | RXF 393 renal 109% | SF-268 CNS 95.4% | SF-295 CNS 65.8% | SF-539 CNS 77.8% | UACC-257 melanoma 71.6% | M14 melanoma 24.6%
active: MALME-3M melanoma -87.5%

COc1ccc(Nc2ncnc3sc4c(c23)CCN(Cc2ccccc2)C4)cc1
inactive: DU-145 prostate 94.3% | K-562 leukemia 45.3% | MALME-3M melanoma 107% | MDA-MB-231 breast 87.5% | RXF 393 renal 74.6% | SF-268 CNS 66.1% | SF-295 CNS 67.6% | SF-539 CNS 91.3% | UACC-257 melanoma 94.6% | M14 melanoma 81.1%

NS(=O)(=O)c1ccc(Nc2nc(N/N=C/c3cc(Br)c(O)c(Br)c3)nc(Nc3ccccc3)n2)cc1
inactive: DU-145 prostate 50.6% | K-562 leukemia 14.3% | MALME-3M melanoma 42% | RXF 393 renal 54% | SF-268 CNS 21% | SF-295 CNS 43.8% | UACC-257 melanoma 97.4% | M14 melanoma 59.4%
active: MDA-MB-231 breast -0.169% | SF-539 CNS -25.8%

CCCCCCCCc1cccc(CC(=O)Nc2ccc(C)cc2C(=O)O)c1
inactive: DU-145 prostate 59.4% [25 µM] | K-562 leukemia 28.9% [25 µM] | MALME-3M melanoma 67.7% [25 µM] | MDA-MB-231 breast 66.5% [25 µM] | RXF 393 renal 104% [25 µM] | SF-268 CNS 61.9% [25 µM] | SF-295 CNS 35.2% [25 µM] | SF-539 CNS 37.1% [25 µM] | UACC-257 melanoma 71.2% [25 µM] | M14 melanoma 62.9% [25 µM]

COc1ccc(NC(=O)CSc2nnc(-c3ccc(-c4nc5ccccc5[nH]4)cc3)o2)cc1
active: DU-145 prostate 5.8% | RXF 393 renal -54.4% | SF-539 CNS -86.6% | M14 melanoma 1.64%
inactive: K-562 leukemia 22.2% | MALME-3M melanoma 10.2% | MDA-MB-231 breast 19.2% | SF-268 CNS 49.6% | SF-295 CNS 74.8% | UACC-257 melanoma 36.4%

Cc1ccc(C(=O)Nc2cc(-c3ccccc3)cc(C(F)(F)F)c2)cc1C#Cc1cnc2cccnn12
active: K-562 leukemia 5.94%
inactive: DU-145 prostate 84.8% | MALME-3M melanoma 39% | MDA-MB-231 breast 57.3% | RXF 393 renal 73.7% | SF-268 CNS 91.9% | SF-295 CNS 68% | SF-539 CNS 63.8% | UACC-257 melanoma 65.8% | M14 melanoma 36.8%

Cc1cccc(-c2ccccc2Oc2ccc3nnc(Cl)n3n2)c1
inactive: DU-145 prostate 111% | K-562 leukemia 103% | MALME-3M melanoma 94.4% | MDA-MB-231 breast 107% | RXF 393 renal 107% | SF-268 CNS 106% | SF-295 CNS 95.3% | SF-539 CNS 98.8% | UACC-257 melanoma 99% | M14 melanoma 97.6%

CSc1ccc(OCc2nc3ccccc3n2-c2cccc(NS(C)(=O)=O)c2)cc1
inactive: DU-145 prostate 103% and 67.1% | K-562 leukemia 94.4% and 106% | MALME-3M melanoma 95.3% and 84.1% | MDA-MB-231 breast 118% and 57.3% | RXF 393 renal 81.7% and 84.1% | SF-268 CNS 92.4% and 101% | SF-295 CNS 106% and 96.5% | SF-539 CNS 93.2% and 89.5% | UACC-257 melanoma 116% and 107% | M14 melanoma 119% and 81.6%

Cc1ccc(C(=O)Nc2ccc(-n3ccnc3)c(C(F)(F)F)c2)cc1C#Cc1cnc2cccnn12
inactive: DU-145 prostate 40.7% | SF-268 CNS 45.4% | SF-295 CNS 21.8%
active: K-562 leukemia 4.76% | MALME-3M melanoma -14% | MDA-MB-231 breast -15.5% | RXF 393 renal -20% | SF-539 CNS -40.9% | UACC-257 melanoma 8.92% | M14 melanoma 1.02%
